The supplement of paper PMC6555819

Columns and labels:
Assay in all cases: PBM binding z-score (relative to random genomic background probes); higher = stronger binding; sequences stand for … in GC…GCGATTGACAGCGTAGAATGAAGG
[1] = tested on: FXR:RXRa (NR concentration 270 nM, RXRa partner concentration 90 nM)
How it was run: (§1)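 Scanned fluorescence from custom Agilent 4×180K protein-binding microarrays was regression-normalized. Binding z-scores use random background probes as reference. Ligand-free nuclear receptor dimers were incubated on the arrays for 1 h and detected with antibodies against each partner (one per run).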

[2] = tested on: LXRa:RXRa (NR concentration 270 nM, RXRa partner concentration 90 nM)
How it was run: as §1

[3] = tested on: LXRa homodimer (NR concentration 270 nM)
How it was run: as §1

[4] = tested on: LXRb:RXRa (NR concentration 270 nM, RXRa partner concentration 90 nM)
How it was run: as §1

[5] = tested on: LXRb homodimer (NR concentration 270 nM)
How it was run: as §1

[6] = tested on: PPARa:RXRa (NR concentration 270 nM, RXRa partner concentration 90 nM)
How it was run: as §1

[7] = tested on: PPARg:RXRa (NR concentration 180 nM, RXRa partner concentration 90 nM)
How it was run: as §1

[8] = tested on: PPARg:RXRa 270nM:90nM, anti-RXR (NR concentration 270 nM, RXRa partner concentration 90 nM)
How it was run: as §1

[9] = tested on: PPARg:RXRa 30nM:10nM, anti-RXR (NR concentration 30 nM, RXRa partner concentration 10 nM)
How it was run: as §1

[10] = tested on: PPARg:RXRa 90nM:30nM, anti-RXR (NR concentration 90 nM, RXRa partner concentration 30 nM)
How it was run: as §1

[11] = tested on: PPARg:RXRa DBDmut IVT, anti-RXR (DBD mutation: RXRa K156A/R161A, NR concentration 270 nM, RXRa partner concentration 90 nM)
How it was run: as §1

[12] = tested on: PPARg:RXRa IVT, anti-PPARg (NR concentration 270 nM, RXRa partner concentration 90 nM)
How it was run: as §1

[13] = tested on: PPARg DBDmut:RXRa IVT, anti-PPARg (DBD mutation: PPARg1 K132A/R137A, NR concentration 270 nM, RXRa partner concentration 90 nM)
How it was run: as §1

[14] = tested on: PPARg DBDmut IVT, anti-PPARg (DBD mutation: PPARg1 K132A/R137A, NR concentration 270 nM)
How it was run: as §1

[15] = tested on: PPARg homodimer (NR concentration 180 nM)
How it was run: as §1

[16] = tested on: PXR:RXRa (NR concentration 270 nM, RXRa partner concentration 90 nM)
How it was run: as §1

[17] = tested on: PXR homodimer (NR concentration 270 nM)
How it was run: as §1

[18] = tested on: RARa:RXR (NR concentration 270 nM, RXRa partner concentration 90 nM)
How it was run: as §1

[19] = tested on: RARa homodimer (NR concentration 270 nM)
How it was run: as §1

[20] = tested on: RARb:RXRa (NR concentration 270 nM, RXRa partner concentration 90 nM)
How it was run: as §1

Row | Sequence | PBM binding z-score [1] | PBM binding z-score [2] | PBM binding z-score [3] | PBM binding z-score [4] | PBM binding z-score [5] | PBM binding z-score [6] | PBM binding z-score [7] | PBM binding z-score [8] | PBM binding z-score [9] | PBM binding z-score [10] | PBM binding z-score [11] | PBM binding z-score [12] | PBM binding z-score [13] | PBM binding z-score [14] | PBM binding z-score [15] | PBM binding z-score [16] | PBM binding z-score [17] | PBM binding z-score [18] | PBM binding z-score [19] | PBM binding z-score [20]
1 | CGTCCAAGGTCAAGGCTAGGTCAGTGAAAGCATT | 7.26 | 5.52 | 1.5 | 4.11 | -0.26 | 5.33 | 4.97 | 5.35 | 1.61 | 4.01 | 3.68 | 4.19 | -0.104 | -0.338 | 5.83 | 5.03 | 1.42 | 6.19 | 1.29 | 5.43
2 | CCTTACGGGTCACTGACTGGTTATAGCATTTGGA | 5.56 | 3.75 | 0.422 | 3.15 | -0.0702 | 4.99 | 4.13 | 4.14 | 1.38 | 2.81 | 3.65 | 3.69 | 0.987 | 0.315 | 3.15 | 3.1 | 0.287 | 4.06 | 2.05 | 4.02
3 | TCTATTAGTTGAATGGCAACCGACGAGTCCGTTT | 1.04 | 1.04 | 0.119 | 1.01 | 0.477 | 0.96 | -0.00847 | 2.18 | 3.81 | 2.92 | 2.47 | 0.106 | 0.422 | 0.888 | 1.27 | 0.794 | 0.892 | 0.79 | 1.08 | 0.622
4 | CCTGCTAGGTGATGGTCAGCTAATCTACAGTATG | -0.61 | -0.646 | -0.557 | -0.682 | -0.584 | -0.449 | -0.12 | -0.449 | -0.178 | -0.369 | 1.57 | 1.13 | -1.09 | -0.973 | -0.218 | -0.725 | -0.701 | -0.72 | -0.885 | 0.079
5 | CCGACTGGGGCATAAGATTACCATAAGCCAGCCC | -0.495 | -0.33 | -0.319 | -0.411 | -1.33 | 0.114 | 1.12 | 0.921 | -0.305 | 0.461 | 3.26 | 1.75 | -0.988 | -1.17 | 0.089 | -0.666 | -0.41 | -0.621 | -0.486 | 0.112
6 | CGTCCAAGGTCATAGGAAGTCAGTGAAGACAGAT | 6.83 | 5.5 | 1.21 | 3.9 | 0.55 | 5.43 | 4.4 | 4.99 | 1.57 | 3.64 | 3.11 | 3.4 | 0.667 | -0.147 | 2.75 | 3.99 | 0.915 | 4.28 | 0.466 | 4.81
7 | ACAATTAGTTGACTTAGGGCAACCGATACGACGC | 0.279 | 0.33 | 0.565 | 0.0599 | 0.612 | 0.00256 | 1.03 | 0.396 | 0.353 | 0.139 | 0.0819 | 0.506 | 0.981 | 1.45 | 0.921 | -0.00518 | 0.761 | 0.318 | 0.646 | 0.888
